SMILES strings stand for the structures. Records with an inconclusive call do not appear. A call without a number means that no potency is given here. A number with no mark means an inactive call. Active and inactive are the calls of the source. The call rests on the fitted dose curve; in most records, active means well fitted inhibition curve with a large enough effect; inconclusive means small, poorly fitted or top-dose-only effect, or effect the other way; inactive means no such curve, though single readings can be large or run the other way.
Potency means the concentration at half of the fitted maximal effect.

This assay can be described thus: DHR3 selectivity assay for inhibitors of ROR gamma transcriptional activity. The settings on record: Drosophila S2 Gal4-DHR3 UAS-luciferase, 20 h; series mostly up to 92.2 µM. The source says: NIH Molecular Libraries Probe Production Network [MLPCN] NIH Chemical Genomics Center [NCGC] MLPCN Grant: R03 DA026211-01 Assay Provider: Dan Littman, New York University Assay Overview: The retinoic acid-related orphan receptor (ROR) gamma is a transcription factor that has a central role in the differentiation of Th17 cells, a subset of T helper cells that secrete the inflammatory cytokines IL-17A, IL-17F, and IL-22. Th17 cells have been implicated in graft versus host disease, autoimmune disease and asthma. RORgamma is induced in naive T helper cells in the presence of TGF-beta combined with IL-6, IL-21, or IL-23, and thereafter directs the expression of the Th17 lineage cytokines. To identify […] inhibitors, a Drosophila Schneider cell line was stably transfected with two vectors: a gene expressing a fusion of the Gal4 DNA binding domain and the transactivation domain of the Drosophila Hormone Receptor 3 (DHR3), under the control of the metallothionine promoter and a Photinus luciferase reporter regulated by the Gal4 binding site enhancer, UAS. […] Small molecule inhibitors that inhibit components common to the RORgamma and DHR3 assays, such as proteins that interact with general nuclear hormone receptors, will be active in both assays and thus scored as nonselective.
Assay Protocol Summary: For screening, 600 cells in 4 uL/well were dispensed into white solid 1536-well plates (Grenier) using a solenoid-based dispenser. Following transfer of 23 nL compound or DMSO vehicle by a pin tool, the plates were incubated 1 hr at ambient temperature, and 1 uL/well copper sulfate (700 uM final concentration) was added. The plates were centrifuged 15 s at 1000 RPM and incubated 20 hr at ambient temperature. After addition of 1.5 uL Photinus luciferase detection reagent, the plates were incubated 10 min at ambient temperature and then read by an ViewLux (Perkin Elmer) to detect luminescence.
For `CC1CCCN(C(=O)CC(c2ccc3c(c2)OCO3)c2ccc(O)cc2O)C1` (configuration not stated), the Potency result is “inactive”.

In the case of `CN(C)S(=O)(=O)c1ccc(NC(=O)/C=C/c2ccccc2Cl)cc1`, the Potency is 1620 nM (active).

For the compound `COc1cc(O)c(C(CC(=O)N2CCCC(C)(C)C2)c2ccc3c(c2)OCO3)c(OC)c1` (configuration not stated), the Potency entry is “inactive”.

On to `COc1cc(O)c(C(CC(=O)N2CCC(C)CC2)c2ccc3c(c2)OCO3)c(OC)c1` (configuration not stated), for which the Potency entry was “inactive”. On to `CC1CCCN(C(=O)CC(c2ccc3c(c2)OCO3)c2ccc3ccccc3c2O)C1` (configuration not stated), for which the Potency result is “inactive”. As to `CCC1(CC)CCN(C(=O)CC(c2ccc3c(c2)OCO3)c2c(O)cc(OC)cc2OC)C1` (configuration not stated), the Potency result was “inactive”. Consider `COC(=O)Cn1c(CN2CCc3ccccc3C2)nc2c1c(=O)n(C)c(=O)n2C`, for which the Potency is 8120 nM (active). For `COc1cc(O)c(C(CC(=O)N2CCCC(C)C2)c2ccc(-c3ccccc3)cc2)c(OC)c1` (configuration not stated), the Potency result is “inactive”. With `CCC1CCCN(C(=O)CC(c2ccc3c(c2)OCO3)c2c(O)cc(OC)cc2OC)C1` (configuration not stated), the Potency result is “inactive”. Consider `CCOC(=O)c1sc(NC(=O)c2ccc(S(=O)(=O)N(C)C)cc2)nc1C`, for which the Potency was 45.7 nM (active). With `COC(=O)c1ccc(OCC(=O)c2ccc(O)cc2O)cc1`, the Potency was 363 nM (active).

In the case of `CCNC(=O)CCc1nc(-c2ccc(C(C)(C)C)cc2)no1`, the Potency is 115 nM (active). As for `CCOC(=O)Cn1c(CN2CCc3ccccc3C2)nc2c1c(=O)n(C)c(=O)n2C`, the Potency was 6450 nM (active).

On to `COc1cc(O)c(C(CC(=O)N2CCCC(C)C2)c2ccccc2C)c(OC)c1` (configuration not stated), for which the Potency result is “inactive”.

Regarding `COc1ccc(C(CC(=O)Nc2ccc(F)cc2)c2ccccc2)cc1` (configuration not stated), the Potency result was “inactive”. Take `CC1=C(\C=C/C(C)=C/C=C\C(C)=C\C(=O)O)C(C)(C)CCC1`: the activity change, negative = inhibition was -6.6% [at 20 µM]. As to `COc1cc(O)c(C(CC(=O)N2CCC(C)CC2)c2ccc(OC)c(OC)c2)c(OC)c1` (configuration not stated), the Potency entry is “inactive”. As to `CCC(=O)C1CCCN(C(=O)CC(c2ccc3c(c2)OCO3)c2c(O)cc(OC)cc2OC)C1` (configuration not stated), the Potency entry was “inactive”. As for `CCOc1ncccc1C(=O)OCC(=O)Nc1ccc(-c2nc3ccc(C)cc3s2)cc1`, the Potency was 363 nM (active). Take `Cc1cccc(C(CC(=O)NCCc2ccccc2)c2ccccc2)c1O` (configuration not stated): the Potency result is “inactive”. Same read-out and setting: as for `CCOC(=O)c1sc(NC(=O)c2cc3c(s2)CCC(C)C3)nc1C` (configuration not stated), the figure is 51.2 nM (active); as for `COc1cc(O)c(C(CC(=O)N2CCCC(C)C2)c2ccc3ccccc3c2)c(OC)c1` (configuration not stated), “inactive”.

The values are drawn from PubChem BioAssay AID489038 (National Center for Advancing Translational Sciences (NCATS), 2010).
